Assay results from PubChem BioAssay (NCI).
Compounds without any hit were thinned out: in the full panel of roughly 83,000, 20% have a hit.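 Method: cells in 96-well plates; compound added at one concentration; 48 h incubation; percent growth measured; values under 10 scored active.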 A number with no mark means an inactive call. Active and inactive are the calls of the source.

Assays:
Assay in all cases: NCI-60 one-dose screen, 48 h (100 = growth as untreated, 0 = no growth, -100 = all killed)
Conditions in all cases: 10 µM unless noted
HCT-15 colon = system: HCT-15 colon
HT29 colon = system: HT29 colon
SNB-75 CNS = system: SNB-75 CNS
SNB-19 CNS = system: SNB-19 CNS
U251 CNS = system: U251 CNS
PC-3 prostate = system: PC-3 prostate
SK-MEL-5 melanoma = system: SK-MEL-5 melanoma
UACC-62 melanoma = system: UACC-62 melanoma
LOX IMVI melanoma = system: LOX IMVI melanoma
SK-MEL-28 melanoma = system: SK-MEL-28 melanoma
SK-MEL-2 melanoma = system: SK-MEL-2 melanoma
EKVX NSCLC = system: EKVX NSCLC
SN12C renal = system: SN12C renal
UO-31 renal = system: UO-31 renal
TK-10 renal = system: TK-10 renal
ACHN renal = system: ACHN renal
CAKI-1 renal = system: CAKI-1 renal
A498 renal = system: A498 renal
CCRF-CEM leukemia = system: CCRF-CEM leukemia
MOLT-4 leukemia = system: MOLT-4 leukemia

Compound | growth (HCT-15 colon) | growth (HT29 colon) | growth (SNB-75 CNS) | growth (SNB-19 CNS) | growth (U251 CNS) | growth (PC-3 prostate) | growth (SK-MEL-5 melanoma) | growth (UACC-62 melanoma) | growth (LOX IMVI melanoma) | growth (SK-MEL-28 melanoma) | growth (SK-MEL-2 melanoma) | growth (EKVX NSCLC) | growth (SN12C renal) | growth (UO-31 renal) | growth (TK-10 renal) | growth (ACHN renal) | growth (CAKI-1 renal) | growth (A498 renal) | growth (CCRF-CEM leukemia) | growth (MOLT-4 leukemia)
CC/C=C\C[C@H]1C/C=C2/C(=O)C(Cl)=C[C@@H]2C/C=C\CCCC(=O)O1 | -90.8% (active) | -55.6% (active) | -19.9% (active) | -40.2% (active) | -79.2% (active) | -69.9% (active) | -62.6% (active) | -53.1% (active) | -91.4% (active) | -43% (active) | -44.1% (active) | -82% (active) | -1.11% (active) | -93.8% (active) | -55.3% (active) | -64.6% (active) | 2.64% (active) | -68.3% (active) | -19.1% (active) | -9.42% (active)
COc1ccc(OC)c(NC(=O)c2cc(S(=O)(=O)N3CCc4ccccc43)ccc2OC)c1 | 107% | 76.7% | 85.1% | 75.9% | 92.1% | 88.5% | 67.6% | 79.2% | 94.7% | 131% | 36.4% | 94.9% | 95% | 42.2% | 91.9% | 93.3% | 107% | 69.8% | 107% | 106%
CCN1C(=O)N[C@H]2[C@@H]3NC(=O)c4ccc(Cl)n4[C@@H]3C[C@]21O | 13.4% | 2.91% (active) | -2.5% (active) | -8.44% (active) | -5.63% (active) | 9.77% (active) | -28.7% (active) | -20.9% (active) | -6.47% (active) | -6.88% (active) | -37% (active) | 10.8% | -1.6% (active) | 37.3% | 4.37% (active) | 14.9% | 31% | -0.0737% (active) | -7.16% (active) | 0.842% (active)
Cc1ccc2nc(SCn3nnc4ccccc4c3=O)[nH]c2c1 | 125% | 102% | 88% | 108% | 103% | 103% | 101% | 98.4% | 100% | 121% | 69.5% | 97.1% | 108% | 73.8% | 196% | 105% | 93.5% | 108% | 102% | 71.2%
CSc1nc(-c2cc3ccccc3o2)cc(-c2ccc(Cl)cc2)c1C#N | 31.1% | -50.6% (active) | -36% (active) | 55.1% | 6.2% (active) | 22.2% | 55.3% | -17.1% (active) | 16.8% | 65.2% | 23.8% | 73.7% | 36.8% | -18.2% (active) | 54.7% | -63% (active) | 48% | 81.9% | 86.8% | 94.5%
CN1CCN(CCCOc2ccc3nc(Nc4ccc(C(F)(F)F)c(Cl)c4)ccc3c2)CC1 | -36.9% (active) | -67.2% (active) | 4.61% (active) | -41.2% (active) | -62.3% (active) | 8.45% (active) | 34.1% | -36.3% (active) | -83.1% (active) | -73.2% (active) | 8.88% (active) | 38.7% | 25% | -8.8% (active) | 18.9% | 3.12% (active) | 3.08% (active) | 63.3% | 3.91% (active) | -35.7% (active)
Cn1c(=O)c2c(nc3n2CCN(CCc2ccc(OCCN4CCOCC4)cc2)C3)n(C)c1=O | 105% | 107% | 101% | 108% | 105% | 94.1% | 94.2% | 98.8% | 97% | 111% | 101% | 102% | 104% | 93.8% | 104% | 106% | 97.5% | 81.3% | 105% | 98%
CCC(c1ccc(OC)cc1)C(CC)c1ccc(OCC[N+](C)(C)C)cc1 (stereo not given) | 91.5% | 28.4% | 40% | 19.3% | 18.9% | 45.3% | 15.4% | 30.3% | 42.9% | 45.1% | 94% | 81.1% | 34.1% | 82.2% | 76.4% | 91% | 99.2% | 93.2% | 58.8% | 51.8%
COc1cc(-c2csc(NC(=O)c3cc(C(F)(F)F)cc(C(F)(F)F)c3)n2)cc(OC)c1OC | 15.6% | 21.3% | 52.5% | 29.9% | 21% | 10.6% | -30.1% (active) | 3.9% (active) | 26.5% | 40.8% | 21.5% | 9.17% (active) | 25.3% | 21.3% | 33% | 36.1% | 43.2% | 11.1% | 29.3% | 20.5%
O=S(=O)(NCCNc1cc(-c2cn(-c3ccccc3)nc2-c2ccccc2)ccn1)c1ccc(F)cc1 | 74.2% | 88.3% | 77.4% | 92.5% | 72.7% | 47.6% | 68.9% | 89.4% | 78.5% | 104% | 108% | 71.3% | 92.8% | 60.7% | 114% | 93% | 66.1% | 83.8% | 83.4% | 70.1%
CC(Br)C(Br)c1cc2c(cc1Br)OCO2 (stereo not given) | 101% | 96% | 78.2% | 111% | 93.1% | 79.2% | 104% | 108% | 96.2% | 105% | 91.4% | 93.8% | 110% | 90.7% | 96.6% | 93.2% | 84% | 99.3% | 99.6% | 94.7%
NC(N)=NC(N)=Nc1ccccc1-c1ccccc1 | 108% | 112% | 97.4% | 111% | 106% | 103% | 107% | 108% | 102% | 109% | 109% | 111% | 105% | 99.3% | 108% | 106% | 89.8% | 113% | 113% | 98.6%
COC(=O)c1ccc(C)cc1 | 105% | 98.6% | 89.2% | 115% | 94.9% | 97.5% | 103% | 106% | 99.5% | 113% | 106% | 98.3% | 107% | 101% | -16.3% (active) | 116% | 97% | 79.9% | 101% | 103%
CC/C=C\C[C@H](O)C/C=C1/C(=O)C(Cl)=C[C@@H]1C/C=C\CCCC(=O)OC | -61.5% (active) | -76.7% (active) | 50% | -10.9% (active) | -75.7% (active) | -33.9% (active) | -77.7% (active) | -57% (active) | -89.9% (active) | -2.03% (active) | -21% (active) | -63.2% (active) | -51.7% (active) | -94.5% (active) | -34.2% (active) | -43.6% (active) | 13.2% | 1.86% (active) | -3.78% (active) | -6.11% (active)
Cc1cc(NC(=O)COC(=O)c2sc3cc(F)ccc3c2Cl)no1 | 106% | 114% | 104% | 103% | 106% | 101% | 110% | 90.2% | 103% | 121% | 44.8% | 105% | 107% | 39.2% | 125% | 106% | 110% | 103% | 66.9% | 108%
CC1Cc2c(N(C)C)ncnc2N(C)c2ccc(Cl)cc21 (stereo not given) | 18.8% | 10.8% | -12.4% (active) | 39.1% | 27.3% | 32.9% | 11.1% | 33.2% | 35.8% | 52.4% | 27.3% | 29.3% | 47.9% | 59.4% | 31.8% | 47.1% | 25.1% | -12.5% (active) | 18.1% | 28.2%
